# Records with an inconclusive call do not appear. Where a call stands in place of a potency, no number is given. Calls of active or inactive are those of the source. Calls follow the shape of the dose curve; as a rule, active = well fitted inhibition curve with a large enough effect in the signal ratio in the repeat runs (not every such curve was filed as active); inconclusive = weak or mixed curves, or effect the other way; inactive = no such curve, though single readings can be large or run the other way; the % refers to the signal ratio.
# Target: Peroxisome proliferator-activated receptor delta (Homo sapiens) (UniProt Q03181)
# Sequence (Q03181 whole entry, looked up): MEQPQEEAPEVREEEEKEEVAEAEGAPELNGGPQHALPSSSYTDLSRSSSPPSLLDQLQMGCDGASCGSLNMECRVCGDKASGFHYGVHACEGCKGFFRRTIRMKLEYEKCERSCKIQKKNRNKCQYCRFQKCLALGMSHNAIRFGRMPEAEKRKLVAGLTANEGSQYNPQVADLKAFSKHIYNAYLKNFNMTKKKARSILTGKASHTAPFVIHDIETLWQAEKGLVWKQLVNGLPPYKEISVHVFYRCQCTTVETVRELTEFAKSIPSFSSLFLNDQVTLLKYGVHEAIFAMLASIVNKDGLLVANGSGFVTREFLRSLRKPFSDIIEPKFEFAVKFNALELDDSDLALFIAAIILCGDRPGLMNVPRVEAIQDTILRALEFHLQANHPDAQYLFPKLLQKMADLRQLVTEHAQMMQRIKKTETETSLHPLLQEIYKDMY
# Assay: qHTS assay to identify small molecule antagonists of the peroxisome proliferator-activated receptor delta (PPARd) signaling pathway (AID 743215);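 also: cells stimulated with agonist L165041 at 300 nM final during compound exposure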
# Conditions: HEK293H PPARd-UAS-bla, beta-lactamase FRET ratio, antagonist, 17 h; series mostly up to 62 µM
# Excerpt: U.S. Tox21 Program National Center for Advancing Translational Sciences [NCATS] NIH Chemical Genomics Center [NCGC] U.S. Environmental Protection Agency [EPA] National Institutes of Environmental Health Sciences [NIEHS] National Toxicology Program [NTP] U.S. Food and Drug Administration [FDA] Tox21 Assay Overview: The peroxisome proliferator-activated receptors (PPARs) are lipid-activated transcription factors of the nuclear receptor superfamily with three distinct subtypes namely PPAR alpha, PPAR delta (PPARd) and PPAR gamma. All these subtypes heterodimerizes with Retinoid X receptor (RXR) and have different physiological functions. […] To identify the compounds that inhibit PPAR-delta signaling, GeneBLAzer PPAR delta UAS-bla HEK293H cell line (Invitrogen, Carlsbad, CA, USA) containing a beta-lactamase reporter gene under the control of an Upstream Activator Sequence (UAS) was used to screen the Tox21 compound library.
# Tox21 Assay Protocol Summary: PPARd-bla cells were dispensed at 3000 cells/5uL/well in 1536-well black wall/clear bottom plates using a Multidrop Combi (Thermo Fisher Scientific, Waltham, MA) dispenser. After the assay plates were incubated at 37 C and 5% CO2 for 5 h, 23 nL of compounds dissolved in DMSO, positive controls or DMSO only was transferred to the assay plate by a Pintool station (Kalypsys, San Diego, CA), followed by addition of 1ul L165041 (300 nM, final concentration in the wells). The assay plates were incubated at 37 C for 17 h, and then 1 uL of LiveBLAzerTM B/G FRET substrate was added using a Bioraptr Flying Reagent Dispenser (FRD) workstation (Beckman Coulter, Indianapolis, IN, USA). The assay plates were incubated at room temperature for 2 h and fluorescence intensity was measured by an Envision plate reader (PerkinElmer, Shelton, CT).
SMILES,Potency,"ratio activity, negative = inhibition"
CCN(CC)CCOC(=O)C(c1ccccc1)C1CCCCC1 (stereo not given),inactive,–
C[C@@H](c1ncncc1F)C(O)(Cn1cncn1)c1ccc(F)cc1F (stereo not given in full),inactive,–
Cc1[nH]c(C)c(Cl)c(=O)c1Cl,inactive,–
CN1Cc2cc(C(=O)N3CCC(C4CCNCC4)CC3)ccc2NC(CC(=O)O)C1=O (stereo not given),inactive,–
Cc1c(N)cccc1[N+](=O)[O-],inactive,–
Nc1ccc(N)c2c1C(=O)c1ccccc1C2=O,inactive,–
Nc1c(CC(=O)O)cccc1C(=O)c1ccc(Br)cc1,inactive,–
O=C(NCC1CN(c2ccc(N3CCOCC3=O)cc2)C(=O)O1)c1ccc(Cl)s1 (stereo not given),inactive,–
Cc1cccc(C)c1OCC(=O)N[C@@H](Cc1ccccc1)[C@@H](O)C[C@H](Cc1ccccc1)NC(=O)[C@H](C(C)C)N1CCCNC1=O,inactive,–
COc1cc2c(cc1OC)C(C(C(=O)N(CCc1ccc(OC)c(OC)c1OC)CCc1ccc(OC)c(OC)c1OC)c1ccccc1)=NCC2 (stereo not given),inactive,–
Nc1cccc(S(=O)(=O)c2cccc(N)c2)c1,inactive,–
OC(C#CCN1CCCC1)(c1ccccc1)c1ccccc1,inactive,–
c1ccc(-c2ccccn2)nc1,inactive,–
CCO[C@H](Cc1ccc(OCCc2ccc(OS(C)(=O)=O)cc2)cc1)C(=O)O,inactive,–
CCCCCCc1ccc(-c2ccc(C#N)cc2)cc1,inactive,–
Cc1nn(C)c(Oc2ccccc2)c1/C=N/OCc1ccc(C(=O)OC(C)(C)C)cc1,inactive,–
O=C(Nc1ccccc1)c1ccccc1O,inactive,–
CCCCC/C=C\C/C=C\CCCCCCCC(=O)NC(C)c1ccccc1 (stereo not given),inactive,–
CCOc1ccc(N)c([N+](=O)[O-])c1,inactive,–
c1ccc(C(O[C@H]2CCCN(CCc3ccc4c(c3)OCO4)C2)c2ccccc2)cc1,inactive,–

SMILES,Potency,"ratio activity, negative = inhibition"
CCCCCCCCCOS(=O)(=O)O,inactive,–
O=[N+]([O-])c1ccc(NCCO)c(OCCO)c1,inactive,–
NC(N)=NCCC[C@H](N)C(=O)O,–,-1.1% [at 6.26 µM] (inactive)
CCCCC(CC)COC(=O)CCCCCCCCC(=O)OCC(CC)CCCC (stereo not given),inactive,–
CN1C[C@H]2c3ccccc3Oc3ccc(Cl)cc3[C@@H]2C1,inactive,–
CCCC(=O)Nc1ccc(O)c(C(C)=O)c1,inactive,–
CN(C)c1ccc(CCO)cc1,inactive,–
O=C(O)CNCC(=O)O,–,-0.396% [at 6.26 µM] (inactive)
O=C(O)c1nc(Cl)c(Cl)c(Cl)c1Cl,inactive,–
c1ccc(CNCCNCc2ccccc2)cc1,inactive,–
CC(CSC(=O)c1ccccc1)C(=O)N1C[C@@H](Sc2ccccc2)C[C@H]1C(=O)O (stereo not given in full),inactive,–
C/C(=C(\CCOP(=O)(O)O)SC(=O)c1ccccc1)N(C=O)Cc1cnc(C)nc1N,–,6.78% [at 6.26 µM] (inactive)
CCOc1ccc(O)cc1,inactive,–
OC[C@H]1O[C@@H](OCCc2ccc(O)cc2)[C@H](O)[C@@H](O)[C@@H]1O,inactive,–
O=C(Nc1ccc(S(=O)(=O)N2CCOCC2)cc1)c1cc(Cl)ccc1NS(=O)(=O)c1ccc(Cl)s1,inactive,–
O=C(O)C(S)C(S)C(=O)O (stereo not given),inactive,–
CCCOC(C(=O)OC1CCN(C)CC1)(c1ccccc1)c1ccccc1,inactive,–
O=[N+]([O-])c1ccc2[nH]ncc2c1,inactive,–
OCCNCc1ccccc1,inactive,–
ClCCOCCOCCCl,inactive,–

# Reference: PubChem BioAssay (Tox21)
